Compound activity from PubChem BioAssay.
Rows were chosen to be rich in hits. Some 3.6% of all compounds tested hit in one or more screens of this group.
TGFb SMAD3 inh – qHTS for Inhibitors of TGF-b; HepG2 CAGA-GFP TGF-b/SMAD3 reporter, GFP fluorescence, 18 h; TGF-beta stimulated, 500 pg/mL final; Potency, µM (series often up to 46.1 µM), without a hit: at the top dose activity, negative = inhibition, most hits filed as inhibitors; hit rate 1.2% among 410,000; AID 588855, 2011; also: % is scaled to controls: 0 for no effect and ±100 for the full control effect; nearly all actives have a fitted effect of over 65% in size
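Using HEPG2 CAGA-GFP reporter cells at 1000 cells/well, we pinned test compounds, stimulated with recombinant TGF-beta (500 pg/mL final) and measured total well GFP after 18 h.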
Nrf2 ARE act – qHTS of Nrf2 Activators. AREc32 ARE-luciferase reporter (MCF7-derived line), luminescence, 24 h. Potency, µM (highest dose often 46.1 µM), inactives show at the top dose activation, hits mostly activators. hit rate 0.31% among 410,000; also: % of control where 0% means no effect; nearly all actives have a fitted effect of over 65% in size
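Quantitative high-throughput format: AREc32 reporter cells, 1000 per well, received compound by pin transfer and were incubated 24 hr at 37 deg C, 5% CO2, before Steady-Glo luminescence detection.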
HepG2 tox-1 – qHTS for Inhibitors of TGF-b: Cytotox Counterscreen; HepG2 CAGA-GFP viability, ATP luminescence, 18 h; Potency, µM (highest dose often 46.1 µM), inactives show at the top dose activity change, negative = cytotoxicity, usual class: cytotoxic; hit rate 0.76% among 410,000; AID 588856, 2011
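CellTiter-Glo luminescence gave cytotoxicity after 18 hours at 37 degrees C. The cells were HepG2 CAGA-GFP in 1% FBS DMEM, stimulated with 500 pg/mL TGF-beta after compound addition. %Activity was normalised to no-cell wells (complete cell-killing) and DMSO (no toxicity), and curves were fitted and classified.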
A549 tox – Nrf2 qHTS screen for inhibitors: counterscreen for cytotoxicity | Potency, µM (top dose mostly 46 µM), inactives show at the highest dose activity change, negative = cytotoxicity, actives largely listed as inhibitors | AID 504648, 2011 | hit rate 0.16% among 390,000 | A549 ARE-Fluc cells, CellTiter-Fluor viability, 18-24 h; also: % is scaled to controls: 0 for no effect and ±100 for the full control effect
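Cytotoxicity counterscreen: CellTiter-Fluor fluorescence was measured in A549 ARE_Fluc cells after 18-24 h of compound exposure in a concentration series. The subsequent BugLite luminescent read reports ARE-luciferase activity.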
Nrf2 block – Nrf2 qHTS screen for inhibitors; Potency, µM (titrated, usually from 46 µM), without a hit: at the top dose activity change, negative = inhibition, hits mostly inhibitors; hit rate 2.1% among 360,000; A549 ARE-Fluc reporter, luciferase luminescence, 18-24 h; also: % is scaled to controls: 0 for no effect and ±100 for the full control effect; nearly all actives have a fitted effect of over 60% in size
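Quantitative HTS in A549 cells stably bearing an antioxidant response element-firefly luciferase construct. Inhibition of Nrf2-driven transcription was scored by luminescence after 18-24 h of compound exposure at 37 °C.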
TGFb confirm – qHTS for Inhibitors of TGF-b: Confirmation of Cherry Picks; shares compounds with TGFb SMAD3 inh; HepG2 CAGA-GFP TGF-b reporter, GFP fluorescence, 18 h; cells stimulated with TGF-beta, 500 pg/mL; Potency, µM (doses to about 46.1 µM), inactives show at the highest dose activity, negative = inhibition, hits mostly inhibitors; hit rate 63% among 1,600; also: % is scaled to controls: 0 for no effect and ±100 for the full control effect; nearly all actives have a fitted effect of over 65% in size
HepG2 tox-2 – qHTS for Inhibitors of TGF-b: Cytotox Counterscreen for Cherry Picks; shares compounds with TGFb SMAD3 inh; HepG2 CAGA-GFP viability, ATP luminescence, 18 h; cells stimulated with TGF-beta, 500 pg/mL; Potency, µM (series often up to 46.1 µM), for the others: at the top dose activity, negative = cytotoxicity, hits mostly inhibitors; hit rate 27% among 1,600; also: % is scaled to controls: 0 for no effect and ±100 for the full control effect; nearly all actives have a fitted effect of over 70% in size
TGFb CCL64 inh – qHTS for Inhibitors of TGF-b: CCL64 Cells Orthogonal Assay for Cherry Picks | CCL64 CAGA-GFP reporter, TGF-b stimulated, GFP fluorescence, 18 h | shares compounds with TGFb SMAD3 inh | Potency, µM (series often up to 46.1 µM), for inactives: top-dose activity, negative = inhibition, hits mostly inhibitors | hit rate 41% among 1,600; also: nearly all actives have a fitted effect of over 65% in size
TGFb COP inh – qHTS for Inhibitors of TGF-b: Hit Validation in HepG2 Cells using COP promoter; shares compounds with TGFb SMAD3 inh; AID 720537, 2013; hit rate 3% among 1,600; HepG2 COP-GFP TGF-b reporter, GFP fluorescence, 18 h; cells stimulated by added recombinant TGF-beta; Potency, µM (highest dose often 46.1 µM), for inactives: at the highest dose activity, negative = inhibition, actives largely listed as inhibitors; also: nearly all actives have a fitted effect of over 70% in size
Active calls of the source: *; ? = inconclusive; · = no result given; [ ] = dose if it differs, or a comment. Calls follow the shape of the dose curve; as a rule, active = well fitted curve in the direction sought with a large enough effect; inconclusive = small, poorly fitted or top-dose-only effect, or another doubt; inactive = no such curve, though single readings can be large; an effect the other way counts as inactive or inconclusive. Potency is read from the fitted curve at half-maximal effect.

SMILES | TGFb SMAD3 inh | Nrf2 ARE act | HepG2 tox-1 | A549 tox | Nrf2 block | TGFb confirm | HepG2 tox-2 | TGFb CCL64 inh | TGFb COP inh
Cc1nn(-c2ccc(C(=O)N3CCN(S(=O)(=O)c4ccccc4C(F)(F)F)CC3)cc2)c(C)c1Cl | ? | -0.9% | -14.8% | -3.5% | -7.6% | · | · | · | ·
CN(C)c1nc(N/N=C/c2ccccc2O)nc(Nc2ccc(F)cc2)n1 | 12.6µM* | 2.3% | -23.9% | -3.5% | ? | 14.6µM* | ? | ? | -2.4%
COc1cccc2c1C(=O)c1c(O)c3c(c(O)c1C2=O)C[C@@](O)(C(=O)CO)C[C@@H]3OC1CC(N)C(O)C(C)O1 (some centres undefined) | 5.62µM* | -2.4% | 13.8% | 8.2µM* | 5.8µM* | 2.59µM* | 1.3µM* | 3.26µM* | 14.7%
Nc1nc(Nc2ccccc2)nc2ccccc12 | 5.9% | 0.6% | -57.0% | 15.6% | ? | · | · | · | ·
CSc1ncnc2c1ncn2CCCNC1CCN(Cc2ccccc2)CC1 | 3.9% | 5.5% | -1.7% | · | · | · | · | · | ·
COc1ccc(Nc2nc(N3CCCC3)nc3ccccc23)c(OC)c1 | 10µM* | 23.2% | -57.5% | 18.4µM* | ? | ? | ? | ? | 66.1%
CCOC(=O)c1c(NC(=O)CN2CCCCC2)sc2c1CCN(C(=O)OCC)C2 | 11.2µM* | 5.5% | -8.9% | ? | 23.1µM* | 13µM* | ? | 18.4µM* | 26.4%
C=C1CCN(C(Cc2ccccc2)C(=O)NCc2ccc(Cl)cc2)S(=O)(=O)c2ccccc21 (centres undefined) | -12.0% | · | -2.0% | 3.8% | -29.3% | · | · | · | ·
NCCCNc1nc(N)c([N+](=O)[O-])c(NC2CCCCC2)n1 | 5.01µM* | -3.1% | -32.2% | -1.0% | -104.0% | 4.61µM* | ? | 5.8µM* | 94.3%
CC(C)CCCCCCCCCCCCC(=O)NCC(=O)NC1C(C)OC(Nc2ncnc3nc[nH]c23)C(O)C1O (centres undefined) | 0.355µM* | -2.2% | -25.4% | ? | 0.0366µM* | 1.03µM* | ? | 0.517µM* | -28.6%
C=CCC[C@@H](Cc1ccc(F)cc1)C(=O)OC[C@@H](NC(=O)[C@@H](CC=C)CC(=O)N(CCO)Cc1ccccc1)c1ccccc1 | 11.2µM* | -3.5% | -19.7% | ? | 23.1µM* | 14.6µM* | -25.5% | ? | -7.2%
COc1cc(OC)c(OC)cc1/C=C/c1cc(C(=O)O)c2ccccc2n1 | 7.3% | -0.5% | 21.4% | -9.0% | -23.5% | · | · | · | ·
O=C(NC1CCCCC1)C(c1cccnc1)N(C(=O)CCl)c1cccc(Cl)c1 (centres undefined) | 10µM* | 12.6µM* | 22.4µM* | -18.7% | ? | 5.8µM* | 9.2µM* | 4.61µM* | ?
COc1ccc(N2CCN(C(CNC(=O)C(=O)NC3CCCC3)c3ccco3)CC2)cc1 (centres undefined) | 8.2% | -0.2% | -1.4% | -0.4% | 10.3% | · | · | · | ·
O=C(c1ccc2c3c(cccc13)CC2)C1CCCN(Cc2ccncc2)C1 (centres undefined) | 7.94µM* | 1.4% | -43.9% | 0.1% | ? | -29.3% | ? | ? | 24.1%
CC1CCN(C(=O)c2[nH]cnc2C(=O)NCc2ccc(CNC(=O)OC(C)(C)C)cc2)CC1 | ? | 4.5% | -7.5% | 0.0% | ? | ? | 6.1% | 0.3% | -5.8%
CCOc1ccc(C(C)=O)cc1CSC(=N)N | 4.7% | -0.4% | -4.7% | -10.1% | 16.7% | · | · | · | ·
CC(=O)Oc1ccc2ccccc2c1C(NC(=O)Cc1ccccc1)c1ccccc1 (centres undefined) | 10µM* | -0.2% | -36.2% | ? | ? | 29.1µM* | ? | ? | 65.2%
O=[N+]([O-])c1ccc(N/N=C/c2cccnc2)cc1 | 10µM* | 2.3% | -13.7% | -12.7% | -9.5% | 10.3µM* | ? | 5.1% | 26.9%
O=S(=O)(c1ccc2ccccc2c1)N1CCN(C2Cc3ccccc3C2)CC1 | 5.01µM* | 0.0%[9.22 µM] | -14.8% | 11.5% | -16.2% | -22.7% | 5.0% | 11.2% | 1.1%
COc1ccc(OC)c(CN2CCCC(C(=O)c3ccccc3SC)C2)c1 (centres undefined) | ? | 3.3% | -28.5% | -11.2% | 13.1% | ? | ? | ? | 40.3%
COc1ccc(C2=NNC(=Nc3cc(S(=O)(=O)N(C)C)ccc3C)SC2)c(OC)c1 | ? | 8.4% | -29.9% | -29.7% | ? | ? | ? | ? | 27.8%
Cc1ccc(NC(=O)N2CCN(C)CC2)cc1NC(=O)N1CCN(C)CC1 | 3.8% | -0.2% | 26.2% | -8.0% | -12.5% | · | · | · | ·
COc1ccc(-c2csc(NC(=O)C3CSC4(C)CCC(=O)N34)n2)cc1OC (centres undefined) | 19.8% | 2.9% | -3.7% | -3.7% | -14.3% | · | · | · | ·
O=C(CSc1cccc[n+]1[O-])Nc1ccccc1Oc1ccccc1 | ? | 26.4% | -22.0% | 0.1% | -2.9% | -10.5% | 5.9% | 4.1% | -3.6%
Nc1ncnc2c(C3OC(CO)C(O)C3O)scc12 (centres undefined) | -121.6% | -2.4% | -86.2% | ? | ? | 0.0164µM* | 0.0731µM* | 0.92µM* | 42.3%
O=C(CN1CCN(C(=O)C2CCN(C(=O)/C=C/c3ccccc3)CC2)CC1)Nc1ccc(F)cc1 | -89.7% | 2.0% | -25.9% | -5.7% | ? | -23.5% | -0.8% | -1.7% | 3.2%
